Screens (PubChem BioAssay)
TDP1 cell CPT – DT40-hTDP1 cell growth loss with CPT. chicken DT40 Tdp1-/-;hTDP1 cells + 20 nM CPT, ATP luminescence, 48 h. Potency, µM (top dose mostly 46.2 µM), without a hit: top-dose activity change, negative = growth inhibition, usual class: inhibitors. hit rate 12% among 420,000. AID 686979; also: nearly all actives have a fitted effect of over 55% in size
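Cell growth measured by CellTiter-Glo luminescence after a minimum 48 h, 37 C compound exposure with 20 nM CPT in Tdp1-knockout DT40 cells stably expressing hTDP1, seeded 400/well; qHTS titration format.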
HT1080 IDH1KD tx – kills HT-1080 cells with IDH1 knockdown | Potency, µM (titrated, usually from 46.1 µM), inactives show at the top dose activity, negative = toxicity, hits mostly cytotoxic | HT-1080 IDH1 knockdown viability, ATP luminescence, 48 h | AID 686971 | hit rate 2% among 360,000;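 also: 0% = DMSO wells and -100% = cell-free medium wells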
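After a 2 h attachment period, IDH1KD HT-1080 cells took pin-transferred compound for 48 h at 37 °C; ATP-based luminescence after 10 min room-temperature reagent incubation reported viability.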
HT1080NT lethal – kills 2HG-producing HT-1080-NT fibrosarcoma cells; HT-1080-NT fibrosarcoma viability, CellTiter-Glo ATP luminescence, 48 h; Potency, µM (titrated, usually from 46.1 µM), for inactives: at the highest dose activity, negative = less viability, usual class: cytotoxic; hit rate 1.6% among 360,000; AID 686970;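 also: NT is the 2HG producing partner of a matched IDH1 knockdown line; 0% = DMSO-treated cells and -100% = media-only wells without cells; nearly all actives have a fitted effect of over 55% in size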
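Compounds were tested in concentration-response format on HT-1080-NT cells for 48 hours at 37 degrees C. Cell viability came from CellTiter-Glo luminescence; curves were classified by r2, response magnitude and activity.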
KB-V1 cytotox – KB-V1 MDR subline cytotoxicity; Potency, µM (top dose mostly 46.1 µM), usual class: cytotoxic; KB-V1 MDR cells viability, CellTiter-Glo, 72 h; hit rate 3.4% among 400,000; also: nearly all actives have a fitted effect of over 60% in size
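qHTS viability screen in drug-selected KB-V1 MDR cells: 72 h compound treatment at 37 degrees C, ATP luminescence end point.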
KB-3-1 cytotox – kills parental KB-3-1 adenocarcinoma cells; Potency, µM (highest dose often 46.1 µM), hits mostly cytotoxic; hit rate 1.4% among 400,000; KB-3-1 viability, CellTiter-Glo ATP luminescence, 72 h; also: nearly all actives have a fitted effect of over 60% in size
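Multi-concentration cytotoxicity screen in KB-3-1 cells grown in DMEM lacking phenol red with 10% FBS. After 72 h at 37 °C with compound, ATP-dependent luminescence was recorded.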
TDP1 cell noCPT – qHTS for Inhibitors of human tyrosyl-DNA phosphodiesterase 1 (TDP1): qHTS in cells in absence of CPT | Potency, µM (series often up to 46.2 µM), for the others: at the top dose activity change, negative = growth inhibition, most hits filed as inhibitors | hit rate 15% among 420,000 | DT40 Tdp1-/- hTDP1 cells, no CPT, ATP luminescence, 48 h; also: nearly all actives have a fitted effect of over 55% in size
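DT40 Tdp1-/-;hTDP1 cells, no CPT (DMSO vehicle only), 400 cells/well; compounds pin-transferred; ≥48 hr, 37 °C; CellTiter-Glo 30 min RT dark, luminescence read.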
Numbers without * were called inactive; i = inactive; u = inconclusive; x = not tested or not shown; [ ] = remark or other dose. A selection: hits, their analogues and other compounds. The true share with any hit is near 19%. Calls follow the shape of the dose curve; as a rule, active = well fitted curve in the direction sought with a large enough effect; inconclusive = small, poorly fitted or top-dose-only effect, or another doubt; inactive = no such curve, though single readings can be large; an effect the other way counts as inactive or inconclusive. Unless noted, % is scaled to controls: 0 for no effect and ±100 for the full control effect; potency is read from the fitted curve at half-maximal effect.

SMILES | TDP1 cell CPT | HT1080 IDH1KD tx | HT1080NT lethal | KB-V1 cytotox | KB-3-1 cytotox | TDP1 cell noCPT
Cc1cc(Cl)ccc1C(=O)C1CCCN(C(=O)c2n[nH]c3c2CCCC3)C1 (configuration not stated) | u | -22% | -19% | i | i | u
O=[n+]1c2c(n([O-])c3cc(F)c(F)cc31)CCCC2 | -9% | 11% | 15% | i | i | u
CS(=O)(=O)c1ccc2nc(NC(=O)CCS(=O)(=O)c3ccccc3)sc2c1 | 5.2µM* | 21µM* | -26% | i | i | 5.2µM*
Cc1ccccc1-c1noc(CSc2nc(-c3ccc(F)cc3)cc(=O)[nH]2)n1 | -16% | x | x | i | i | 0%
Cc1ccc(Nc2nc3nonc3nc2Nc2cccc(C(F)(F)F)c2)cc1Cl | 0.52µM* | x | x | x | x | 0.46µM*
CSc1ccc(S(=O)(=O)Nc2ccc3c(c2)NC(=O)CC3)cc1 | u | 16µM* | -28% | i | i | 23µM*
O=C1COc2ccc3ccccc3c21 | 4% | 2% | -1% | i | i | -25%
Cc1c(C)c2ccc(OC(C)C(=O)NC3CCN(Cc4ccccc4)CC3)cc2oc1=O (configuration not stated) | 18% | -18% | -22% | i | i | u
Cc1ccc(N(CC(=O)NCc2ccccc2Cl)S(=O)(=O)c2c(C)noc2C)cc1 | 7% | 6% | 3% | i | i | u
O=C(NCc1ccc(F)cc1)c1cc(C2CCCN(C(=O)CCCc3ccccc3)C2)on1 (configuration not stated) | 23µM* | 0% | 2% | i | i | u
Nc1nnc(SCC(=O)OCC(=O)c2ccccc2)s1 | 4% | 20% | 7% | u | i | -1%
COC(=O)CCC(=O)Nc1ccc(Cl)c(Cl)c1 | -2% | 0% | 9% | i | i | -15%
CCC(C)n1ncn(-c2ccc(N3CCN(c4ccc(OC[C@H]5CO[C@](Cn6cncn6)(c6ccc(Cl)cc6Cl)O5)cc4)CC3)cc2)c1=O (some centres not stated) | -14% | x | x | x | x | -27%
O=C(Nc1ccc(Br)cn1)c1coc(=O)c(Br)c1 | 1.5µM* | -18% | -9% | i | i | 3.7µM*
Cc1ccc(CCNS(=O)(=O)c2ccc(C)cc2)cc1 | u | 2% | -4% | i | i | -18%
Cc1ccc(S(=O)(=O)N2CCOC2CNC(=O)C(=O)NCCN(C)C)cc1 (configuration not stated) | 5% | 4% | 11% | u | i | 0%
Cc1ccc(C)c(CN2C(=O)c3ccccc3S(=O)(=O)c3ccc(C(=O)N(C)C4CCCCC4)cc32)c1 | u | x | x | x | x | 21µM*
CN(C)CCCN(C(=O)c1ccc([N+](=O)[O-])o1)c1nc2cc3c(cc2s1)OCO3 | 18µM* | -8% | -2% | i | i | u
COc1ccc(Cn2cccc(NC(=O)Nc3ccc(F)cc3)c2=O)cc1 | -16% | -15% | -12% | i | i | -8%
Cc1cccc(C)c1OCc1cc(C(=O)N(Cc2c(C)nn(C)c2C)C2CC2)no1 | 13µM* | u | 0% | i | i | 8.2µM*
COc1ccc(-c2ccc(CCC(=O)O)n2CC(C)C)cc1 | u | u | u | i | u | 21µM*
Cc1coc2c(C)c3oc(=O)c(CCC(=O)N4CCCCC4)c(C)c3cc12 | 13µM* | x | x | x | x | 16µM*
O=S(=O)(NCCN1CCOCC1)c1ccc(F)c(Cl)c1 | 18µM* | 19% | 16% | i | i | 16µM*
O=C(c1ccco1)N1CCN(C(c2ccccc2Cl)c2nnnn2Cc2ccco2)CC1 (configuration not stated) | 16µM* | -7% | -4% | i | i | u
C=CCC1(CC=C)CCCN1C(=O)c1cc(COc2ccccc2SC)on1 | u | -16% | -6% | x | x | 21µM*
SMILES | TDP1 cell CPT | HT1080 IDH1KD tx | HT1080NT lethal | KB-V1 cytotox | KB-3-1 cytotox | TDP1 cell noCPT
CCCCN1C(=O)C(O)(CC(=O)c2c(C)n[nH]c2C)c2cc(Br)ccc21 (configuration not stated) | 3% | 5% | 0% | u | i | -20%
Cc1ccc(C(=O)Nc2ccc(S(=O)(=O)Nc3cnc4ccccc4n3)cc2)cc1 | 2% | -6% | -1% | u | i | -29%
Cc1cccc(N2CCN(S(=O)(=O)c3c(C)[nH]c(C)c3C(=O)N3CCCC3)CC2C)c1 (configuration not stated) | -27% | 1% | -2% | i | i | -7%
Cc1ccc(S(=O)(=O)C(CNC(=O)C(=O)NCCc2ccc(Cl)cc2)c2cccs2)cc1 (configuration not stated) | u | x | x | i | i | u
NCCNc1ncnc2ccc(-c3ccc4c(c3)OCO4)cc12 | x | x | x | i | u | x
COc1ccc(NC(=O)CCC(=O)c2cccs2)cc1S(=O)(=O)Nc1ccc(Cl)cc1 | -18% | 0.82µM* | -5% | 7.3µM* | u | 0%
O=C(NC1CCCCC1)C1c2ccccc2OCC(=O)N1CC(F)(F)F (configuration not stated) | -1% | 8% | 11% | i | i | -10%
CC(=O)Nc1cccc(-c2ccnc3c2CC(C)(C(=O)Nc2cccc(C(C)=O)c2)O3)c1 (configuration not stated) | 5.8µM* | 15µM* | -10% | i | u | 6.5µM*
Cc1nn(CCC(=O)NCc2ccc(OC(C)C)cc2)c(=O)c2nn(-c3ccccc3)c(C)c12 | -16% | -1% | -1% | i | i | 7%
Cc1ccc(-c2nc(C#N)c(NCc3ccco3)o2)cc1 | -20% | 17% | 39% | i | i | u
CN(Cc1ccccc1)Cc1c(O)ccc2ccccc12 | u | 4% | 3% | i | i | -15%
CC(=O)Nc1cccc(NC(=O)/C=C/c2ccc(S(=O)(=O)N3CCOCC3)cc2)c1 | u | -4% | -6% | i | i | -25%
CN(C)c1ccc(CN(C(=O)COc2ccc(Br)cc2)C2CCS(=O)(=O)C2)cc1 (configuration not stated) | -28% | -22% | -5% | 8.2µM* | i | -1%
Cc1ccc(S(=O)(=O)N(CC(=O)N/N=C/c2ccco2)c2cc(Cl)cc(Cl)c2)cc1 | -26% | u | u | 18µM* | i | -7%
